Test results taken from PubChem BioAssay (EPA / NIEHS).
Records with an inconclusive call do not appear. The source holds several records for some structures; these can differ, active in one and inactive in another. The source made the active and inactive calls. How the source made its calls: active means hit-call score of the fitted dose curve at least 0.9, where 1 is the maximum; inconclusive means response in the unintended direction; inactive means score below 0.9.

What follows are molecules tested against Estrogen receptor (Homo sapiens) (UniProt P03372) (assay: NVS_NR_hER: NovaScreen (NVS) Nuclear Receptor Binding Assay for human Estrogen Receptor (ER) (AID 2283348)).
Sequence of Estrogen receptor (Homo sapiens) (P03372 whole entry, looked up, the tested form may be a part): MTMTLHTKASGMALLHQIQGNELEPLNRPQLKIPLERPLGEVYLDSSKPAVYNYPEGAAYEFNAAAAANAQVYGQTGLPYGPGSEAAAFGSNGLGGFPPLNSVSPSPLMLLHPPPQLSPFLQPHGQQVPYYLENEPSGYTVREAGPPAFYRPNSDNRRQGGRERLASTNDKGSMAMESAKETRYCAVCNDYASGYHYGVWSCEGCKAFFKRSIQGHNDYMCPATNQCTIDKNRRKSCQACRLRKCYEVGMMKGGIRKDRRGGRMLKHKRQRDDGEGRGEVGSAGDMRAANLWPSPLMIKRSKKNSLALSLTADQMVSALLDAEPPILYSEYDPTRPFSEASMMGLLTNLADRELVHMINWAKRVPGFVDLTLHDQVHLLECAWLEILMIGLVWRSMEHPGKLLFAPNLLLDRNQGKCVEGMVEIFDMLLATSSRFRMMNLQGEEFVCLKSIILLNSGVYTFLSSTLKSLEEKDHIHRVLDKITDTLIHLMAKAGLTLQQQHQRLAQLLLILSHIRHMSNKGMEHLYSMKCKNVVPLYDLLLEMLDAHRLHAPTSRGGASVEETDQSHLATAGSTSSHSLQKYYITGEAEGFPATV
Outline: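 MCF7-derived receptor extract, radiolabelled ligand, competitive displacement. Read: scintillation counts at 18 h. DMSO = negative control/baseline. Primary 25 uM duplicate; follow-up concentration–response.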

SMILES	AC50	outcome
COC(=O)C1=C(C)NC(C)=C(C(=O)OCCN(C)Cc2ccccc2)C1c1cccc([N+](=O)[O-])c1 (configuration not stated)	9.13 µM (active)	–
Cc1cc(C2(c3cc(C)c(O)cc3C)OS(=O)(=O)c3ccccc32)c(C)cc1O	5.05 µM (active)	–
C#C[C@]1(O)CC[C@H]2[C@@H]3CCC4=Cc5oncc5C[C@]4(C)[C@H]3CC[C@@]21C	11.5 µM (active)	inactive
O=Nc1ccc(Nc2ccccc2)cc1	–	inactive
CC(C)C(C)(C)C(C)(C)C(C)(C)S	–	inactive
CC(C)c1cccc(O)c1	–	inactive
CC(=O)[C@H]1CC[C@H]2[C@@H]3CC=C4C[C@@H](O)CC[C@]4(C)[C@H]3CC[C@]12C	–	inactive
CC1=CCC2C(C1)C2(C)C (configuration not stated)	–	inactive
c1cc(C(c2ccc(OCC3CO3)cc2)c2ccc(OCC3CO3)cc2)ccc1OCC1CO1 (configuration not stated)	–	inactive
O=C1c2ccccc2C(=O)N1SC1CCCCC1	–	inactive
Clc1ccc2c(c1)C(N1CCNCC1)=Nc1ccccc1O2	–	inactive

The molecules below were run against Estrogen receptor (Homo sapiens) (UniProt P03372) (assay: OT_ER_ERaERa_1440: Odyssey Thera (OT) 24-hour HEK293T Protein-Complementation Assay for Estrogen Receptor-alpha/-alpha Homodimer (AID 2283349);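 further: hits raise fluorescence above DMSO for agonists and antagonists alike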).
Outline: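 Cells (HEK293T) carrying the fragment-tagged ERα LBD (aa 310-547) pair are treated with chemical for 24 hours. Nuclear and/or cytoplasmic fluorescence is then quantified on a laser scanning cytometer. Activity is scored as signal gain against DMSO.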

SMILES	outcome
CC(C)(N)CO	inactive
CCCCCCCCCCCCCC(=O)O	inactive
CC(=O)C=CC1=C(C)CCCC1(C)C	inactive
Cc1ccc(S)cc1	inactive
CN(C)CCCN	inactive
CCCCc1ccc(N)cc1	inactive
CC(=O)OCCOC(C)=O	inactive
CC(C)(C)C(=O)c1ccccc1	inactive
NC(=O)Nc1ccc(Cl)cc1	inactive
OCCOCCOCCOCCO	inactive
O=Nc1ccc(Nc2ccccc2)cc1	inactive
C=C(C)C(=O)O	inactive
CC(C)c1cccc(O)c1	inactive
CCC/C=C/C=O	inactive
OCCN1CCNCC1	inactive
NCCCN1CCOCC1	inactive
CC(=O)OCCC(C)CC(C)(C)C (configuration not stated)	inactive
O=C1c2ccccc2C(=O)N1SC1CCCCC1	inactive
c1ccc(CCCc2ccccn2)cc1	inactive
CCCCCCCCCCCCCCCC(=O)OC[C@H](O)[C@H]1OC(=O)C(O)=C1O	inactive
